Results taken from PubChem BioAssay.

Target: Albumin (Bos taurus) (UniProt P02769)
Assay: compounds binding labelled BSA control protein – biochemical, small-molecule microarray, Alexa647 label, 635/667 nm fluorescence, artefact control for SMM control protein annotation, profiling panel (AID 1118);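 further: score merges 667 nm emission intensity and signal-to-noise per printed compound spot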
Conditions: BSA-A647 binding, fluorescence 635 nm, higher = more signal

Sequence of Albumin (Bos taurus) (P02769 whole entry, looked up): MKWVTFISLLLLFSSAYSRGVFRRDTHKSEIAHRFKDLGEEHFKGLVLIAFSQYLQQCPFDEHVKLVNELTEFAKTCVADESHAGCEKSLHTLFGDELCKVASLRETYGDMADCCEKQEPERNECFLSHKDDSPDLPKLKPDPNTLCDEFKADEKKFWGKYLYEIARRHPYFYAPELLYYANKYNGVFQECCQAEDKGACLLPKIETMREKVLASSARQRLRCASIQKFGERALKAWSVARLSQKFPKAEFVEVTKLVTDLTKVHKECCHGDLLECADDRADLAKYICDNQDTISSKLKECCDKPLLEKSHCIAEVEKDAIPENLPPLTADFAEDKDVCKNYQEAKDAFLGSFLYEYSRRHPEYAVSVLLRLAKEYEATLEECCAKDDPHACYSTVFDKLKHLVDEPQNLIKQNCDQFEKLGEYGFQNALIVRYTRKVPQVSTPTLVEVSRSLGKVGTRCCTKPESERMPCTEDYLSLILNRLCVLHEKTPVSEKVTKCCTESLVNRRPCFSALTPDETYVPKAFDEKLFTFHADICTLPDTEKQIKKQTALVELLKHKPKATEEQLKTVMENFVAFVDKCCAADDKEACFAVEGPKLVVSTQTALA

| Compound | composite z-score |
| --- | --- |
| CC(C)N1CC=CC23O[C@@H]4C=CCOC(=O)[C@@H]4[C@H]2C(=O)N(CCCCCO)[C@@H]3C1=O (stereo partly specified) | 1.02 |
| [N-]=[N+]=Nc1ccccc1C[C@@]1(C(=O)N2CCCCC2)N=C(c2ccc(OCCCO)cc2)O[C@@H]1c1ccccc1 | 0.782 |
| OCC1C=C(/C=C/c2ccccc2)CN1Cc1ccccc1Br (stereo unspecified) | 0.718 |
| C=CC[C@@]1(C(=O)N2CCCCC2)N=C(c2ccc(OCCCO)cc2)O[C@@H]1c1ccccc1N=[N+]=[N-] | 0.82 |
| CO[C@H]1O[C@H](CO)[C@@H](OC(=O)Nc2ccc(Oc3ccccc3)cc2)[C@H](OC(=O)Nc2ccc3c(c2)OCO3)[C@@H]1OC(=O)Nc1ccc2c(c1)OCO2 | 0.277 |
| COCCOC(=O)N1C(=O)[C@@]2(c3ccccc31)[C@H](C(=O)N1CCc3cc(OC)c(OC)cc3C1)[C@H]1C(=O)O[C@H](c3ccccc3)[C@H](c3ccccc3)N1[C@@H]2c1ccc(O)cc1 | 0.795 |
| CCCCC(=C=CC[C@@H](O)c1cccc(OCCO)c1)C[C@@H](O)c1ccccn1 | 0.416 |
| CCOC(=O)C[C@H]1[C@H](OC(=O)c2cc3ccccc3oc2=O)[C@@H](NC(=O)CC(C)C)c2cc(OCCCO)ccc2N1C(=O)c1ccccc1 | 0.793 |
| CC(C)(C)OC(=O)CC[C@@]1(C(=O)N2CCCCC2)N=C(c2ccc(OCCCO)cc2)O[C@@H]1c1ccccc1 | 0.962 |
| Cc1ccc(S(=O)(=O)N2C[C@@H](C(=O)O)[C@H](Sc3ccccc3)C[C@H]2c2ccccc2)cc1 | 0.855 |
| O=C1[C@H]2C=C(Br)[C@H](C[C@@H]2OCCCCCCO)[C@@]12CO2 | -0.699 |
